Source: PubChem BioAssay
TIM10 inh: growth inhibitors of TIM10 yeast strain; S. cerevisiae TIM10 strain growth, BacTiter-Glo luminescence, 24 h; inhibition, % at 10 µM; AID 463195; actives 1.4% (n = 330,000);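 active means inhibition of 40% or more at the single tested concentration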;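 further: wild-type TIM10 isogenic control strain grown at permissive 25 °C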
NLRP3 yeast inh: NALP3 inhibition in yeast | Yeast reconstituted NLRP3/ASC/caspase-1, beta-gal luminescence, 24 h | AID 2825 | inhibition, % at 10 µM | actives 0.39% (n = 330,000);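 active means inhibition of 50% or more; inactive means inhibition below 50%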;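 further: plate controls were induced DMSO wells for no effect and uninduced yeast grown without galactose for full effect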
tim23-1 inh: tim23-1 yeast growth inhibition. AID 463212. actives 1.3% (n = 330,000). inhibition, % at 20 µM. S. cerevisiae tim23-1 growth, BacTiter-Glo luminescence, 24 h;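 active means growth inhibition of the mutant yeast at or above 50%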;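 further: temperature-sensitive mutant grown at 25 °C; plate controls were DMSO-treated mutant yeast for no effect and medium wells lacking yeast for full effect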
NALP1 yeast inh: NALP1 inhibition | S. cerevisiae NALP1/ASC/caspase-1 growth, X-gal OD620, 72 h | inhibition, % at 10 µM | actives 0.61% (n = 280,000) | AID 2071; in the data active means inhibition mostly above about 24%, no sharp cut-off; inactive means mostly below about 32%
tim10-1 inh: growth inhibitors of tim10-1 mutant yeast; inhibition, % at 20 µM; AID 463190; S. cerevisiae tim10-1 ts strain growth, BacTiter-Glo, 24 h; actives 2.2% (n = 330,000);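 active means inhibition of at least 40%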;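 further: mutant grown at 25 °C; 0% = DMSO wells with yeast and 100% = wells holding no yeast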
tim10 confirm: TIM10 yeast growth inhibition, confirmed; shares compounds with TIM10 inh; S. cerevisiae tim10 strain growth, BacTiter-Glo luminescence, 24 h; inhibition, % at 10 µM; actives 63% (n = 4,600);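 active means inhibition of yeast growth at or above a set limit in either of two replicates at 10 µM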;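 further: this counterscreen used the strain with wild-type TIM10; 0% = yeast with DMSO and 100% = medium wells lacking yeast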
An asterisk follows results filed as active; nt = no result given. The list is not random: actives were taken first. Their share in the collection is about 4.1%.

SMILES	TIM10 inh	NLRP3 yeast inh	tim23-1 inh	NALP1 yeast inh	tim10-1 inh	tim10 confirm
CCN1C(=O)/C(=C/N(C)C)c2ccccc21	-11	4	-2	25	15	nt
CCS(=O)(=O)c1nc(S(=O)(=O)c2ccc(C)cc2)c(NCCN2CCOCC2)s1	97*	8	-15	6	-2	10
COc1ccc(N=Cc2nc(-c3ccccc3)oc2OC(=O)c2ccccc2)cc1	50*	25	43	43	40	32*
Nc1ccc(-c2nc3ncccc3o2)c(Cl)c1	42*	36	42	-8	-3	23
N#C/C(=C\c1ccc(C(=O)O)cc1)S(=O)(=O)c1cc(Br)ccc1Br	42*	13	45	-23	32	18
CCN(CC)C(=O)C1=C(C)Nc2ncnn2C1c1cccnc1 (stereo unspecified)	15	-7	2	6	8	nt
CCn1c2ccccc2c2cc(CNCc3ccc(OC)cc3OC)ccc21	49*	36	20	23*	2	23
Cc1nc([N+](=O)[O-])c(N2CCN(Cc3ccccc3)CC2)n1Cc1ccccc1	4	25	3	8	26	nt
O=C(Cc1cccs1)N(Cc1ccco1)C1(C(=O)NC2CCCCC2)CCCCC1	43*	1	21	19	28	10
O=C(c1cc(-c2cccs2)on1)N1CCN(C(c2ccccc2)c2ccccc2)CC1	50*	-4	31	1	30	31*
c1ccc2c(c1)NC1(CCCCCC1)n1c-2nc2ccccc21	42*	41	46	3	3	27
Oc1ccc(-c2c(-c3ccsc3)sc3ccccc23)cc1	48*	8	41	22	30	61*
Cc1cc(C)c2c(n1)sc1c(N3CCCCC3)ncnc12	15	17	31	nt	20	nt
CCCCC(c1nnnn1CS(=O)(=O)c1ccc(C)cc1)N1CCN(C)CC1 (stereo unspecified)	-16	10	13	-2	10	nt
COc1cn(-c2ccccc2)nc1C(=O)Nc1ccccc1	18	26	19	13	-11	nt
COc1cc(OC)cc(C(=O)NC2=NCCS2)c1	11	11	7	14	9	nt
O=C(NCCCN1CCOCC1)c1ccc2c(=O)n(-c3ccc(F)c(Cl)c3)c(=S)[nH]c2c1	-5	-3	-8	-8	-9	nt
CC(C)(C)c1cc(C(c2cccnc2)N2CCN(CCO)CC2)cc(C(C)(C)C)c1O (stereo unspecified)	41*	44	42	15	21	54*
O=C(COc1ccc2c(c1)CCC2)N1CCc2ccccc21	45*	40	15	14	21	37*
O=C(COc1ccc(Cl)c(Cl)c1)NN1C(=O)C2C(C1=O)C1C=CC2C12CC2 (stereo unspecified)	21	1	39	4	25	nt
O=C1CC(c2cccc(Cl)c2)CC(O)=C1C=Nc1cccc(Cl)c1 (stereo unspecified)	79*	25	-13	49	15	80*
Cc1ccc(CN2CCN(/N=C\C(Br)=C\c3ccccc3)CC2)cc1	44*	18	22	8	38	23
COc1ccc(/C=N/NC(=S)N[C@H]2CC3CCC2C3)cc1 (stereo partly specified)	47*	19	29	9	29	36*
COc1cccc(C(=O)Oc2cc(N)n(S(=O)(=O)c3ccc(C)cc3)n2)c1OC	25	19	32	0	36	nt
CN(CC(=O)Nc1ccccc1Br)C(=O)c1ccc2c(=O)n3c(nc2c1)CCC3	-1	1	-10	nt	-14	nt
SMILES	TIM10 inh	NLRP3 yeast inh	tim23-1 inh	NALP1 yeast inh	tim10-1 inh	tim10 confirm
Cc1ccccc1C(=O)NC1CCN(C(=O)Nc2ccc(F)cc2)CC1	0	16	8	9	-7	nt
Cc1ccc(CNC(=S)NC2CCC(C(C)(C)C)CC2)cc1 (stereo unspecified)	42*	31	43	10	36	18
Cc1ccccc1N1C(=O)CC(Sc2nnc(-c3ccccc3)o2)C1=O (stereo unspecified)	44*	31	31	-1	33	44*
Cc1ccc(O)c(-c2cc(-c3ccccc3F)[nH]n2)c1	48*	16	18	-6	39	43*
Cc1[nH]n(-c2ccc([N+](=O)[O-])cc2)c(=O)c1C=NCCc1c(C)[nH]c2ccccc12	45*	9	8	10	21	-15
O=C(C1Cc2ccccc2CN1S(=O)(=O)c1cccs1)N1CCCCCC1 (stereo unspecified)	44*	-4	31	10	33	33*
Cc1nn(-c2ccccc2)c(-c2ccccc2[N+](=O)[O-])c1C(=O)O	10	9	1	14	3	nt
CCCCc1ccc(NC(=S)NCCc2ccc(F)cc2)cc1	42*	43	20	32	39	3
COc1ccc(-c2cc(C(=O)Nc3cc(OC)cc(C(=O)Nc4cccc(C(F)(F)F)c4)c3)[nH]n2)cc1	-1	17	7	nt	7	nt
COc1ccc(C)cc1Nc1nc(N)c2ccccc2n1	15	40	0	21	-10	nt
Cc1nc2ccccc2cc1C(=O)N(C)Cc1ccccc1	-7	23	-3	10	-1	nt
COc1ccc(Nc2cc(C)nc(NCc3ccccc3)n2)cc1	15	39	19	32	5	nt
CCc1cc2c(Nc3ccc(O)cc3)nc(C)nc2s1	16	17	11	2	17	nt
COc1ccccc1NC(=O)C(C)OC(=O)C(C)SCC(=O)Nc1ccc(C)cc1 (stereo unspecified)	15	18	36	nt	23	nt
O=S(=O)(c1ccccc1)c1cnc2ccccc2c1	-3	46	10	nt	11	nt
O=C(/C=C/c1ccc(Br)cc1)c1ccc(NC2=NCCCS2)cc1	52*	21	37	13	35	29
OCCC1CN(Cc2cc3c(cc2Cl)OCO3)CCN1C1CCCC1 (stereo unspecified)	-17	-17	2	-9	-14	nt
CSc1ccc(C=NNc2ccc(S(=O)(=O)Nc3ccccc3C(=O)O)cc2[N+](=O)[O-])cc1	9	18	6	nt	0	nt
Cc1ccc(S(=O)(=O)NC2CCCc3ccccc32)cc1C (stereo unspecified)	45*	9	12	13	35	-4
COc1ccc(Cl)cc1NC(=O)CN(C)CC(=O)Nc1cc(OC)c(OC)c(OC)c1	1	-18	9	6	21	nt
Cc1nnsc1Sc1ccccc1	-6	1	16	0	-5	nt
Cc1[nH]c2ccccc2c1CCNC(=O)c1ccc2c(c1[N+](=O)[O-])C(=O)c1ccccc1C2=O	45*	24	37	10	31	14
COc1ccccc1NC(=O)/C(C#N)=C/c1cccnc1	20	20	45	13	24	nt
O=C(CSCc1ccc(Cl)cc1)Nc1ccc(S(=O)(=O)N2CCCCCC2)cc1	41*	14	40	14	35	-23
Cc1ccc(-c2nnc(N3CCC(C)CC3)c3ccccc23)cc1C	4	21	48	-5	19	nt
O=C(CCc1ccccc1)NC(=S)Nc1cccc(Br)c1	48*	2	42	18	37	-16
